A selection: hits, their analogues and other compounds. The true share with any hit is near 19%.
VP16 counter: inhibits Gal4-VP16 luciferase reporter, ROR gamma counter-screen; Potency, µM (highest dose often 53.6 µM), for the others: at the highest dose activity, negative = inhibition, usual class: inhibitors; Drosophila S2 Gal4-VP16 UAS-luciferase, luminescence, 20 h; 310,000 tested, 3.5% active;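 note: Gal4-VP16 expression switched on by copper sulfate through the metallothionein promoter; nearly all actives have a fitted effect of over 50% in size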
RORg inh: blocks mouse ROR gamma transcriptional activity; Drosophila S2 Gal4-RORgamma UAS-luciferase reporter, 20 h; Potency, µM (top dose mostly 53.6 µM), for inactives: at the top dose activity change, negative = inhibition, actives largely listed as inhibitors; 310,000 tested, 5.4% active; AID 2551; P51450; note: nearly all actives have a fitted effect of over 60% in size
Target sequence (P51450 whole entry, looked up, the tested form may be a part): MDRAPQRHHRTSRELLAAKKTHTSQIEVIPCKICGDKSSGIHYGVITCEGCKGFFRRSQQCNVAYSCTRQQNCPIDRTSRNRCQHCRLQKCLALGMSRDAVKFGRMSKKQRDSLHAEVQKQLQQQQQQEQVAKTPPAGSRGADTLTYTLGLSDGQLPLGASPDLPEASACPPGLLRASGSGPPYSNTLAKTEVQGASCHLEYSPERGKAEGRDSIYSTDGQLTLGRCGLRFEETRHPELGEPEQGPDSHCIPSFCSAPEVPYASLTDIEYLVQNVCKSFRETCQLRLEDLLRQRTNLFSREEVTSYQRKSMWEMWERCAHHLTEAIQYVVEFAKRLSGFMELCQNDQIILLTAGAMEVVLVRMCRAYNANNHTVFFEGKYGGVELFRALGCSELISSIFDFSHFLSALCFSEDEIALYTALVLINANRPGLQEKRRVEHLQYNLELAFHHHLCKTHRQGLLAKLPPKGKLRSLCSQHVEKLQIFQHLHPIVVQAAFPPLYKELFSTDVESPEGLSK
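In this cell-based reporter format, copper sulfate (700 uM final) drives Gal4–ROR gamma fusion expression from a metallothionein promoter in Drosophila Schneider cells; compounds preincubated 1 hr, reporter read after 20 hr at ambient temperature.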
DT40 TDP1 no CPT: qHTS for Inhibitors of human tyrosyl-DNA phosphodiesterase 1 (TDP1): qHTS in cells in absence of CPT; DT40 Tdp1-/- hTDP1 cells, no CPT, ATP luminescence, 48 h; Potency, µM (doses to about 46.2 µM), without a hit: top-dose activity change, negative = growth inhibition, hits mostly inhibitors; 420,000 tested, 15% active; AID 686978, 2013; note: nearly all actives have a fitted effect of over 55% in size
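Chicken DT40 Tdp1-/- cells stably complemented with human TDP1 were seeded at 400 cells/well with DMSO in place of 20 nM camptothecin. After compound pinning, cells grew at least 48 hr at 37 °C; viability read by CellTiter-Glo luminescence.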
TDP1 block: inhibitors of human tyrosyl-DNA phosphodiesterase TDP1 | 350,000 tested, 0.28% active | Potency, µM (top dose mostly 130 µM), without a hit: at the top dose activity change, negative = inhibition, hits mostly inhibitors | recombinant TDP1, AlphaScreen DNA substrate cleavage; note: nearly all actives have a fitted effect of over 40% in size
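Here, a 5' biotin and 3' phosphotyrosine-FITC DNA oligonucleotide reports Tdp1 activity: intact substrate bridges AlphaScreen beads, while cleavage leaves a 3' phosphate and drops signal. All incubations at room temperature.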
TDP1 cell CPT: growth inhibition of DT40 Tdp1-/-;hTDP1 cells with camptothecin (screen for TDP1 inhibitors); chicken DT40 Tdp1-/-;hTDP1 cells + 20 nM CPT, ATP luminescence, 48 h; Potency, µM (series often up to 46.2 µM), inactives show at the top dose activity change, negative = growth inhibition, usual class: inhibitors; 420,000 tested, 12% active; note: nearly all actives have a fitted effect of over 55% in size
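Cell growth measured by CellTiter-Glo luminescence after a minimum 48 h, 37 C compound exposure with 20 nM CPT in Tdp1-knockout DT40 cells stably expressing hTDP1, seeded 400/well; qHTS titration format.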
The depositor's hits bear a star; ? = inconclusive; . = no result shown; [ ] = remark or other dose. Calls come from the whole dose curve; as a rule, active = well fitted curve in the direction sought with a large enough effect; inconclusive = small, poorly fitted or top-dose-only effect, or another doubt; inactive = no such curve, though single readings can be large; an effect the other way counts as inactive or inconclusive. % is set by controls: 0 for no effect and ±100 for the full control effect; potency is the fitted concentration of half-maximal effect.

SMILES | VP16 counter | RORg inh | DT40 TDP1 no CPT | TDP1 block | TDP1 cell CPT
CCCCC(=O)NC(Nc1cc(C)ccn1)(C(=O)OCC)C(F)(F)F (stereo not given) | -6% | -6% | ? | 4% | -5%
O=C(Nc1cccc(-c2nc3ccccc3s2)c1)c1cccs1 | ? | -10% | ? | 5% | ?
CCOc1ccc2c(c1)C(=O)C(=O)N2CC1COc2ccccc2O1 (stereo not given) | -6% | 3% | 0.82µM* | . | 1.2µM*
CCCCCN1C(C(=O)c2ccccc2)=C(NC(=O)c2ccc(OC)c(OC)c2)c2ccccc2S1(=O)=O | . | . | 16µM* | 5% | 21µM*
CC(C)OC(=O)c1c(-c2ccccc2)c(-c2ccccc2)nn(C)c1=O | . | . | 21µM* | 5% | ?
O=C1NC2(CCCC2)N=C1c1ccc(F)cc1 | -4% | -5% | -8% | 4% | -11%
c1ccc2c(c1)ccn1c(Cc3ccsc3)c(C3CCCCC3)nc21 | . | . | 15µM* | . | 18µM*
CC(C)(C)n1ncc2c(=O)n(Cc3ccc(Cl)cc3Cl)cnc21 | ? | ? | 15µM* | -2% | 16µM*
CCN(CC(=O)Nc1c(F)cccc1F)C(=O)Cc1ccc(OC)c(S(=O)(=O)N2CCOCC2)c1 | . | . | -14% | -11% | 2%
COC(=O)[C@@]1(Cc2ccccc2)[C@H]2c3cc(C(=O)N4CCCC4)n(CCO)c3C[C@H]2CN1C(=O)c1ccccc1 | 7% | -4% | . | 9% | .
CN(C)C1(CNC(=O)c2cccc(S(=O)(=O)Nc3ccc(Br)cc3)c2)CCCCC1 | . | . | -14% | 0% | ?
Cc1cc(Nc2ccc(Br)cc2)nc(-c2ccccc2O)n1 | -15% | ? | -25% | -4% | ?
CC(=O)c1ccc(-c2cnc3c(NC=O)cc(-c4cccc(C(=O)N(C)C)c4)cn23)cc1 | . | . | 7.3µM* | . | 5.2µM*
O=C(CSc1nc2ccc(Cl)cc2[nH]1)Nc1ccc2c(c1)CCC2 | ? | ? | ? | 5% | ?
CC1CCN(c2c(NCC3CCC(C(=O)NCc4ccccc4)CC3)c(=O)c2=O)CC1 (stereo not given) | -8% | -6% | -9% | 1% | -2%
COc1ccc(-c2nc(CSCC(=O)N3CCc4ccccc4C3)c(C)o2)cc1OC | -13% | -13% | 21µM* | 5% | ?
Cc1cc(-c2ccccc2)nc(-c2ccccc2)c1C | ? | ? | -7% | -3% | 1%
COc1cc(C2c3c(-c4cc(C)ccc4O)n[nH]c3C(=O)N2CCCO)ccc1OCCC(C)C (stereo not given) | . | . | 29µM* | 9% | ?
COC(=O)C[C@H](NC(=O)Cn1cnc2c(SC)nc(N)nc21)C(=O)OC | . | . | 21% | 0% | 2%
COc1ccc(CC(=O)NNC(=S)NC(=O)c2cc(OC)c(OC)c(OC)c2)cc1 | . | . | 7.3µM* | . | 9.2µM*
O=C(Oc1cccc2cccnc12)c1cccs1 | 2.8µM* | 1.6µM* | 0.82µM* | 3% | 0.92µM*
N#Cc1ccc(NC(=O)Nc2ccc(Cl)cc2)cc1 | 1%[0.365 µM] | ? | 3.7µM* | 3% | 2.9µM*
Cc1cc(/C=C2\Sc3ccccc3N2C)cc(C)[n+]1CC1CCCO1 (stereo not given) | 2µM* | 2.8µM* | 0.026µM* | 0% | 0.0082µM*
COc1ccc2nc3sc(C(=O)NCCN4CCc5ccccc5C4)cc3cc2c1 | -6% | 11%[10 µM] | 16µM* | -1% | 21µM*
C/C(Cn1cnc([N+](=O)[O-])n1)=N\NC(=O)c1cccnc1 | -7% | 2% | 7% | 10% | 7%
SMILES | VP16 counter | RORg inh | DT40 TDP1 no CPT | TDP1 block | TDP1 cell CPT
COc1ccc(-c2cn3nc(N4CCCC(C(=O)Nc5ccccc5F)C4)sc3n2)cc1 (stereo not given) | . | . | 15µM* | 7% | 21µM*
CCN1CC=C2C(C#N)=C(N)C(C#N)(C#N)C(c3cc(Cl)ccc3Cl)C2C1 (stereo not given) | -6% | 0% | 23µM* | 3% | 18µM*
CC(=O)c1ccc(OCCCC(=O)Nc2cccc(S(=O)(=O)N3CCCCC3)c2)cc1 | . | . | ? | 1% | ?
Oc1ccc(/C=N/Nc2ccccc2)cc1 | -3% | 1% | ? | 0% | ?
Cc1coc2cc3oc(=O)c(CC(=O)N4C[C@H]5C[C@@H](C4)c4cccc(=O)n4C5)c(C)c3cc12 | -6% | 0% | ? | . | -2%
O=c1[nH]c(S)nc2sc3c(c12)CCCC3 | -20% | 13µM* | 7% | 2% | -11%
CC1CCCN(c2nc(NCc3ccco3)nc(N)c2[N+](=O)[O-])C1 (stereo not given) | ? | 24% | ? | 6% | ?
NS(=O)(=O)c1ccc(NC(=O)Nc2ccc(Cl)cc2)cc1 | ? | ? | 16µM* | 2% | -7%
CO/N=C/c1ccc(N2CCCC2)c([N+](=O)[O-])c1 | 17% | 5% | 3% | 6% | 2%
COc1ccccc1NC(=O)COc1ccc(C(F)(F)F)cc1[N+](=O)[O-] | . | . | 18µM* | . | ?
Cc1cccc(C(=O)NN(C)c2nc(-c3ccccc3)nnc2C(F)(F)F)c1 | -6% | -3% | 2.6µM* | 2% | 21µM*
COc1cc(CCC(=O)Nc2ccc(S(=O)(=O)N3CCCC3)cc2)cc(OC)c1OC | . | . | ? | 1% | -25%
CCOC(=O)c1c(C)[nH]c(C)c1S(=O)(=O)N1CCC(C(=O)N2CCN(c3cc(C)ccc3C)CC2)CC1 | . | . | 23µM* | 10% | 23µM*
CCOc1ccccc1NC(=O)C(Sc1ccccc1)c1ccccc1 (stereo not given) | ? | 4% | ? | -4% | ?
CC(=O)Nc1ccc(Sc2ccc([N+](=O)[O-])o2)cc1 | . | . | 2.6µM* | . | 2.6µM*
CCCOC(=O)c1cccc(NC(=O)c2c(-c3ccccc3Cl)noc2C)c1 | . | . | 7.3µM* | 2% | 7.3µM*
CCCN(CC(=O)Nc1ccccc1OC)C(=O)Cc1ccc2c(c1)CCC2 | . | . | ? | 1% | 18µM*
COc1cc(C)ccc1OCCCCOc1ccccc1C(C)=O | ? | ? | ? | 0% | 1.8µM*
S=c1[nH]nc(-c2cccs2)n1C1CCCCC1 | -10% | 0% | -15% | 1% | 1%
COc1ccc(N2CCN(Cc3nc4c(c(=O)[nH]c(=O)n4C)n3Cc3ccc(C)cc3)CC2)cc1 | . | . | ? | 6% | -2%

Bioassay records as filed in PubChem BioAssay.
